# According to article PMC7862700, “An all-to-all approach to the identification of sequence-specific readers for epigenetic DNA modifications on cytosine”:
# What was measured:
# Test in all cases: DAPPL (digital affinity profiling via proximity ligation, sequencing); 10 mM Tris-HCl pH 7.5, 50 mM NaCl, 1 mM DTT, 4% glycerol, room temperature, 30 min; GST-TFs on glutathione beads, 16-mer random dsDNA library, 0.1% formaldehyde crosslink after washing; high values mean tight binding
# FLI1 = biological target: T1, FLI1 (Homo sapiens, UniProt Q01543 1-452); details: protein: recombinant; tags: N-terminal GST; dsDNA, one strand shown
# T1 sequence: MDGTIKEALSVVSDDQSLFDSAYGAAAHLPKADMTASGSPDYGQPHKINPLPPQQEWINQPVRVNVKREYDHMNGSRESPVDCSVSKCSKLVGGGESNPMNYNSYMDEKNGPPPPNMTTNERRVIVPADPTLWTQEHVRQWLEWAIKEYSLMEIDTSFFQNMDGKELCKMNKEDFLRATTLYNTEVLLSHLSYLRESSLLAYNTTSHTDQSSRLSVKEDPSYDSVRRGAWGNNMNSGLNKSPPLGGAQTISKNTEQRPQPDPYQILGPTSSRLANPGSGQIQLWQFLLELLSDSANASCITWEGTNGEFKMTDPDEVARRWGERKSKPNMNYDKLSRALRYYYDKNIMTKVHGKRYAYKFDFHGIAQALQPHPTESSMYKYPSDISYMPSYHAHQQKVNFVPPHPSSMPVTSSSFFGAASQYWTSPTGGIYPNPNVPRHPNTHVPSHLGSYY
# Procedure, shortened: (§1)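 Sequencing on an Illumina NextSeq500 followed washing, crosslinking with 0.1% formaldehyde, proximity ligation (BsaI/T4 ligase, 1 h, 37 °C) and PCR amplification of pools that had been incubated for 30 min at room temperature with 200 nmole of a random double-stranded 16-mer DNA library in Tris/NaCl/DTT/glycerol buffer. Each pool held DNA-barcoded human transcription factors, expressed in yeast as GST fusions and captured on glutathione beads, plus a tag-only sample. Binding signal is a hexamer's read frequency for a factor divided by its frequency in the tag-only sample.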
# ELK1 = biological target: T2, ELK1 (Homo sapiens, UniProt P19419 1-428); details: protein: recombinant; tags: N-terminal GST; dsDNA, one strand shown
# T2 sequence: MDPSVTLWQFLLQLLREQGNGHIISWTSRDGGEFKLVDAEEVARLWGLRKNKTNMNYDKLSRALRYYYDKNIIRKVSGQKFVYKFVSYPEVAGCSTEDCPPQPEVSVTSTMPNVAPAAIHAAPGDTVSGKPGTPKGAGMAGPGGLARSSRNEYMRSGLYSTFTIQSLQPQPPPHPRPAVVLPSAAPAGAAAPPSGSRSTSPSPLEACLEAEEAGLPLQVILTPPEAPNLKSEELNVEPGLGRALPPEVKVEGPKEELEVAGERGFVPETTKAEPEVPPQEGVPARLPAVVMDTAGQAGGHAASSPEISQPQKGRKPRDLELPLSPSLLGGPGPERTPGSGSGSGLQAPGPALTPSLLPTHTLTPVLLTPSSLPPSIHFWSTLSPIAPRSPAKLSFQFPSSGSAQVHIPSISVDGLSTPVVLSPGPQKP
# Procedure, shortened: as §1
# GABPA = biological target: T3, GABPA (Homo sapiens, UniProt Q06546 1-454); details: protein: recombinant; tags: N-terminal GST; dsDNA, one strand shown
# T3 sequence: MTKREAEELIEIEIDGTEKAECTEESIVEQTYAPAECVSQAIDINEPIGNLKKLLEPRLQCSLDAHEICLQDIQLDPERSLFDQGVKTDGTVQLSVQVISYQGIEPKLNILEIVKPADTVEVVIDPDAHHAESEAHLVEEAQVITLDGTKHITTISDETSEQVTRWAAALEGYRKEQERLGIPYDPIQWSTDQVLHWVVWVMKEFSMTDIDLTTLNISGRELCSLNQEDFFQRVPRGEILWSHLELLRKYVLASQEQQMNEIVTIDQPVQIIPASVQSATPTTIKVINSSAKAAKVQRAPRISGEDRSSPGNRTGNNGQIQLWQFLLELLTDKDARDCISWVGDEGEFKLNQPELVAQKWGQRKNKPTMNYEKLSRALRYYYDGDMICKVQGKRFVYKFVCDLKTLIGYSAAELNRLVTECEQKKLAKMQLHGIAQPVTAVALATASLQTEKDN
# Procedure, shortened: as §1
# ERG = biological target: T4, ERG (Homo sapiens, UniProt P11308 1-479); details: protein: recombinant; tags: N-terminal GST; dsDNA, one strand shown
# T4 sequence: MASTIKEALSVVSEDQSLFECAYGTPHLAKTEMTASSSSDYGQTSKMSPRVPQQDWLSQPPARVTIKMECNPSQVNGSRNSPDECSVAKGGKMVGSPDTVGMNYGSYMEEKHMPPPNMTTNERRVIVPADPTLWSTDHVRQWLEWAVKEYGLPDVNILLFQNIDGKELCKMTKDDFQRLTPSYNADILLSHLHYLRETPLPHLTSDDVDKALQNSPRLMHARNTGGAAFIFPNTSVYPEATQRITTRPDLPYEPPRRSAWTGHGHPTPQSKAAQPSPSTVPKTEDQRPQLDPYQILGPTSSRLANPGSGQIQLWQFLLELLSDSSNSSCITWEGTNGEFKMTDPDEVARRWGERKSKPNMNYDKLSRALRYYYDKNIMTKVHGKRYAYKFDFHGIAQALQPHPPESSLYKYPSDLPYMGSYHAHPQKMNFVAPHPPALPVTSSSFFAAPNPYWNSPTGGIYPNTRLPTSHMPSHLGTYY
# Procedure, shortened: as §1
# ELF1 = ELF1 (Homo sapiens, UniProt P32519 1-619); details: protein: recombinant; tags: N-terminal GST; dsDNA, one strand shown
# ELF1, sequence (P32519 whole entry): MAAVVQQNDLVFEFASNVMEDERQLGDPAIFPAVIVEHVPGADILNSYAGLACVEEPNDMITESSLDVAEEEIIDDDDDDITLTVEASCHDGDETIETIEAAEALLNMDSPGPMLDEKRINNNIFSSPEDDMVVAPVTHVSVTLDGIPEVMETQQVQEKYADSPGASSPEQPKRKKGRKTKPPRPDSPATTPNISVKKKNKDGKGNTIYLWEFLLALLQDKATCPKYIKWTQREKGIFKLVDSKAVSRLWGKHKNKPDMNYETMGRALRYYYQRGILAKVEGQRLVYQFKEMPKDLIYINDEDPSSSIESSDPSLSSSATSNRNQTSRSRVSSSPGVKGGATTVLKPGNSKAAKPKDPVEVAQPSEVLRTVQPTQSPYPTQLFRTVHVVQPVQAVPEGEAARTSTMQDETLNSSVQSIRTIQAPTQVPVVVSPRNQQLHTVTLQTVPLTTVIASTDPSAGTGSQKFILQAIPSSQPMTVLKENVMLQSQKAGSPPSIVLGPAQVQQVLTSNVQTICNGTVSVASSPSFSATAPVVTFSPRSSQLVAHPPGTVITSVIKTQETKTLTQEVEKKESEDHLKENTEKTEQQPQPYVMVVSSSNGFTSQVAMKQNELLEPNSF
# Procedure, shortened: as §1
# EHF = biological target: T5, EHF (Homo sapiens, UniProt Q9NZC4 1-300); details: protein: recombinant; tags: N-terminal GST; dsDNA, one strand shown
# T5 sequence: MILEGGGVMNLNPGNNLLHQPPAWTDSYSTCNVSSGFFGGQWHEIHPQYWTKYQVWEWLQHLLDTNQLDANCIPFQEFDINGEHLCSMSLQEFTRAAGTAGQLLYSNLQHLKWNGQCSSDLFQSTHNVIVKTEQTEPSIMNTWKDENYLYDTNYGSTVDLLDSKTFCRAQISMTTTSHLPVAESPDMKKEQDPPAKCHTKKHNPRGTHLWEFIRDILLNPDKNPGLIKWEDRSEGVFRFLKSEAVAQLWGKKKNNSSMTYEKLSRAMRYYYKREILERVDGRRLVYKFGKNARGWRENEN
# Procedure, shortened: as §1
# SPI1 = SPI1 (Homo sapiens, UniProt P17947 1-270); details: protein: recombinant; tags: N-terminal GST; dsDNA, one strand shown
# Procedure, shortened: as §1
# SPIB = SPIB (Homo sapiens, UniProt Q01892 1-262); details: protein: recombinant; tags: N-terminal GST; dsDNA, one strand shown
# SPIB, sequence (Q01892 whole entry): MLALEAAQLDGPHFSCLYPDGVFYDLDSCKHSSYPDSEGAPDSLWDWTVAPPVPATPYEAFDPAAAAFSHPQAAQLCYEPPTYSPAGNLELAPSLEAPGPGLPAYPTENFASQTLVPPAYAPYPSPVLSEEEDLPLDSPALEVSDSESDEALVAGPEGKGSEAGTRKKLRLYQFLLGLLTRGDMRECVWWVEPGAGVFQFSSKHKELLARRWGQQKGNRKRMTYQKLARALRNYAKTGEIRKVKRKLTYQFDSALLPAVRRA
# Procedure, shortened: as §1
# ELK3 = biological target: T6, ELK3 (Homo sapiens, UniProt P41970 1-407); details: protein: recombinant; tags: N-terminal GST; dsDNA, one strand shown
# T6 sequence: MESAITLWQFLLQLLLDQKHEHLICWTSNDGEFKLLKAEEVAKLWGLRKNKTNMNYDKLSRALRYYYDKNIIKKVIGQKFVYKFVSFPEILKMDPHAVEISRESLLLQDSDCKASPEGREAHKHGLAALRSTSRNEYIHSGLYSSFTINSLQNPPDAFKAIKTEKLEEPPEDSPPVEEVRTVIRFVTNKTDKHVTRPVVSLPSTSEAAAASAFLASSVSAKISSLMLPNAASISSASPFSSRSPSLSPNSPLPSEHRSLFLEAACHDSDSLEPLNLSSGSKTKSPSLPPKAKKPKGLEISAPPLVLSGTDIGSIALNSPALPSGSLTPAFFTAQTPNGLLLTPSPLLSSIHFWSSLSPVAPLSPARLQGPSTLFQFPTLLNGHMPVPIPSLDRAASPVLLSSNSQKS
# Procedure, shortened: as §1
# FEV = biological target: T7, FEV (Homo sapiens, UniProt Q99581 1-238); details: protein: recombinant; tags: N-terminal GST; dsDNA, one strand shown
# T7 sequence: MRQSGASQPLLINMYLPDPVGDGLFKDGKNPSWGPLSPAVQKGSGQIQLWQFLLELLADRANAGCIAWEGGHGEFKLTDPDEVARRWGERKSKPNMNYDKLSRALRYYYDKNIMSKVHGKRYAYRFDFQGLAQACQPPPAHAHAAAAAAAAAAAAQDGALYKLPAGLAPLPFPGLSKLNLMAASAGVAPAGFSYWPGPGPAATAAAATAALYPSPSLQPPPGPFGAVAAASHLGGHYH
# Procedure, shortened: as §1
# ETV5 = ETV5 (Homo sapiens, UniProt P41161 1-510); details: protein: recombinant; tags: N-terminal GST; dsDNA, one strand shown
# ETV5, sequence (P41161 whole entry): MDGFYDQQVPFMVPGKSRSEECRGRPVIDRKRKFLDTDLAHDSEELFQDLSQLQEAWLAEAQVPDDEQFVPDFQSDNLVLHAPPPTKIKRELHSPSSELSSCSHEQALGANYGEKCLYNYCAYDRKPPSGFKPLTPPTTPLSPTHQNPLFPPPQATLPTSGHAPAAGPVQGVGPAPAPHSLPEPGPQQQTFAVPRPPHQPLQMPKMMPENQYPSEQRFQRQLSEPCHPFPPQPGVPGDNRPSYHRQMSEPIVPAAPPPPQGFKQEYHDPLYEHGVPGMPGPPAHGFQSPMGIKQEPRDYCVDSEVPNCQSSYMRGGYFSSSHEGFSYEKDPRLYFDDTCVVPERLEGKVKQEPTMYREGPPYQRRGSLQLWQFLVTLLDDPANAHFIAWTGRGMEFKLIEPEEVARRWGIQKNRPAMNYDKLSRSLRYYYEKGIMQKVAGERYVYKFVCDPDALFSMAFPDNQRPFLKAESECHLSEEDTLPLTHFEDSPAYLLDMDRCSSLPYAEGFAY
# Procedure, shortened: as §1
# HSF1 = HSF1 (Homo sapiens, UniProt Q00613 1-529); details: protein: recombinant; tags: N-terminal GST; chain copies: 3; dsDNA, one strand shown
# HSF1, sequence (Q00613 whole entry): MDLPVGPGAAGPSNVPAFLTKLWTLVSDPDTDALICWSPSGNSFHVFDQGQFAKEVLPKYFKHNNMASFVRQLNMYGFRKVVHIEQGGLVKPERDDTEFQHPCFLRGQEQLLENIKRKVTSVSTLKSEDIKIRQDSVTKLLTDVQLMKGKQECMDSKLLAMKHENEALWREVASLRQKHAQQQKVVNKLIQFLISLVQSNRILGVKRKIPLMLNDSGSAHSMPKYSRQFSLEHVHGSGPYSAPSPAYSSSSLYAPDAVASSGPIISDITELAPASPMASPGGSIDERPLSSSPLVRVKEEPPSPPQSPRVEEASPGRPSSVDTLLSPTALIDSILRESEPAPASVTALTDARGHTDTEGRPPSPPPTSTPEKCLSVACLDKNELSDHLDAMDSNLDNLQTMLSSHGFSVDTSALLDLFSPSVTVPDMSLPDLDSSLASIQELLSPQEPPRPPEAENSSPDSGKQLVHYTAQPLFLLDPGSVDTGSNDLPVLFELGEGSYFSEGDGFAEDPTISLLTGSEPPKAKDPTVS
# Procedure, shortened: as §1
# SPIC = biological target: T8, SPIC (Homo sapiens, UniProt Q8N5J4 1-248); details: protein: recombinant; tags: N-terminal GST; dsDNA, one strand shown
# T8 sequence: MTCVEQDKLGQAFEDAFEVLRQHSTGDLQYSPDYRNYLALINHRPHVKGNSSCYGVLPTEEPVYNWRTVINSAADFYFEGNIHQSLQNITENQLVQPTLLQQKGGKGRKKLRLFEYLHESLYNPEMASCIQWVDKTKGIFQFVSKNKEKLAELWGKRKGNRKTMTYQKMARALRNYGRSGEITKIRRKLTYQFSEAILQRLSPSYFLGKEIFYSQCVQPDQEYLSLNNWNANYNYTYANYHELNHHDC
# Procedure, shortened: as §1
# ELF4 = ELF4 (Homo sapiens, UniProt Q99607 1-663); details: protein: recombinant; tags: N-terminal GST; dsDNA, one strand shown
# ELF4, sequence (Q99607 whole entry): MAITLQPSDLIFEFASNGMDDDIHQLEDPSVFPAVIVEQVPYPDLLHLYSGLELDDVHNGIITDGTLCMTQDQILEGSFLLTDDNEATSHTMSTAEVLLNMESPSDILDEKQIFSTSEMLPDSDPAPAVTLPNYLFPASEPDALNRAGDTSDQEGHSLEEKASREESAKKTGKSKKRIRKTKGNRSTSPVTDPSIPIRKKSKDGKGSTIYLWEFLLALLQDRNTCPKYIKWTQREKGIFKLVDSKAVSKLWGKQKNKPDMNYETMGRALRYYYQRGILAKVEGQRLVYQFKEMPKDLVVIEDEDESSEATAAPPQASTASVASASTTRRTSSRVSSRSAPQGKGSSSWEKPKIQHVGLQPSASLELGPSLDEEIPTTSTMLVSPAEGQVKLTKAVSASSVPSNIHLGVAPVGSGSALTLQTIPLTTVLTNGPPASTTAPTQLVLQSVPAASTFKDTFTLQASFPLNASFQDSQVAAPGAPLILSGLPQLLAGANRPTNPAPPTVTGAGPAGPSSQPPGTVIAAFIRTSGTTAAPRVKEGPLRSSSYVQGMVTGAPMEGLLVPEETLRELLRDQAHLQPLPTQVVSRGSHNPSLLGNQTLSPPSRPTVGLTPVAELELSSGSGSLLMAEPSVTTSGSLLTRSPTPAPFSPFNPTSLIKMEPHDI
# Procedure, shortened: as §1
# ELK4 = biological target: T9, ELK4 (Homo sapiens, UniProt P28324-2 1-405); details: protein: recombinant; tags: N-terminal GST; dsDNA, one strand shown
# T9 sequence: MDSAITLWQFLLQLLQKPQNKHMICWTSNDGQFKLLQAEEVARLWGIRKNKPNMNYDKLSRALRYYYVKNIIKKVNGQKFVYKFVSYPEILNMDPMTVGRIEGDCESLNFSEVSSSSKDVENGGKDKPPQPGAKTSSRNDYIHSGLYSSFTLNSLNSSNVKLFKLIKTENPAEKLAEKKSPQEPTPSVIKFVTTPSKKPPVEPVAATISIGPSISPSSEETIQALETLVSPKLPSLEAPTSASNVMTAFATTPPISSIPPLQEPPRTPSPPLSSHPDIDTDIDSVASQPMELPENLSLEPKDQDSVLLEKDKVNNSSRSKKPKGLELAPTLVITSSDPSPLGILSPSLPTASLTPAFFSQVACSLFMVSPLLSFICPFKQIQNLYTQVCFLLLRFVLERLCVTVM
# Procedure, shortened: as §1
# ETV2 = biological target: T10, ETV2 (Homo sapiens, UniProt O00321 1-342); details: protein: recombinant; tags: N-terminal GST; dsDNA, one strand shown
# T10 sequence: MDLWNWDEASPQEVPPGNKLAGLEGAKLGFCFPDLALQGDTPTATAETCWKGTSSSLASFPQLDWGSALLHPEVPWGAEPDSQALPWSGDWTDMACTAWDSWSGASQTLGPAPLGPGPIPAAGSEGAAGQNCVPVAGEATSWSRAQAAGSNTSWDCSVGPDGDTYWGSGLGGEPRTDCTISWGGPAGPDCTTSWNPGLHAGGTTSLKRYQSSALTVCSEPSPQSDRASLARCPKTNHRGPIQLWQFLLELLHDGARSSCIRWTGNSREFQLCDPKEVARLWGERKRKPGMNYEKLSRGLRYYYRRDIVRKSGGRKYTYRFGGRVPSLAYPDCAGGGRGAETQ
# Procedure, shortened: as §1
# ELF3 = biological target: T11, ELF3 (Homo sapiens, UniProt P78545 1-371); details: protein: recombinant; tags: N-terminal GST; dsDNA, one strand shown
# T11 sequence: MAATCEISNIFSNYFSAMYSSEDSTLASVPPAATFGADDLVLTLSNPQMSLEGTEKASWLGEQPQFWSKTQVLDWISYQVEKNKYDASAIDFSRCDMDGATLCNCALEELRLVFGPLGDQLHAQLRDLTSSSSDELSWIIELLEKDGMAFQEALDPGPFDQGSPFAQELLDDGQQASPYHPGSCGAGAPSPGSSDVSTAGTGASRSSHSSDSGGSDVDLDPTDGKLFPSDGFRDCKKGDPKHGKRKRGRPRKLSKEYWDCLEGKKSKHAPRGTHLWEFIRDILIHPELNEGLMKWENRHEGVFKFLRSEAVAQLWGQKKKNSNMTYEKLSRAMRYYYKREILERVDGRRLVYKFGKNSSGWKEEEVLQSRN
# Procedure, shortened: as §1
# CRX = CRX (Homo sapiens, UniProt O43186 1-299); details: protein: recombinant; tags: N-terminal GST; dsDNA, one strand shown
# CRX, sequence (O43186 whole entry): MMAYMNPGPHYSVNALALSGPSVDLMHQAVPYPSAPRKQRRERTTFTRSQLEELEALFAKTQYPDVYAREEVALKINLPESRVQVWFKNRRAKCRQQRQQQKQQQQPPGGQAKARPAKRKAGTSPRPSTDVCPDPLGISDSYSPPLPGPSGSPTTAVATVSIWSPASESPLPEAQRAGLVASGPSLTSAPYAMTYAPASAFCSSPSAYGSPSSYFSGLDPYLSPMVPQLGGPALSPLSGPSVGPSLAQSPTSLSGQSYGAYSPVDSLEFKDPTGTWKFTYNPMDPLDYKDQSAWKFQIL
# Procedure, shortened: as §1
# ETV1 = ETV1 (Homo sapiens, UniProt P50549 1-477); details: protein: recombinant; tags: N-terminal GST; dsDNA, one strand shown
# ETV1, sequence (P50549 whole entry): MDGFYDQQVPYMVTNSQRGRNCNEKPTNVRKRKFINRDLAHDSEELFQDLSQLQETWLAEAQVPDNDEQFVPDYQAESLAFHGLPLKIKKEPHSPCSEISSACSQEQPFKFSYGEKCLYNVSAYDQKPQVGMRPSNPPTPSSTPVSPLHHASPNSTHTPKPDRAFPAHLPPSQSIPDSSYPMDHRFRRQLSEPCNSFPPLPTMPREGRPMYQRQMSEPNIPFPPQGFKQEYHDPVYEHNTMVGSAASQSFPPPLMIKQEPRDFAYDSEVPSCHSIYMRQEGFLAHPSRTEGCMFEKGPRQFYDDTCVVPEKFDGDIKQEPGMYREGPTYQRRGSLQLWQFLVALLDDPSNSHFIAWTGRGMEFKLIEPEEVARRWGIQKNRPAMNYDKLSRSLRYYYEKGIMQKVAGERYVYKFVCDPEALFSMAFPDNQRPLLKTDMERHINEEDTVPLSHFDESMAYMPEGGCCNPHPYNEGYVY
# Procedure, shortened: as §1
sequence,measurement,setting,value
TCTAAA,binding signal,FLI1,"1.24 fold enrichment (6-mer frequency, TF over GST control)"
same,binding signal,ELK1,"1.22 fold enrichment (6-mer frequency, TF over GST control)"
same,binding signal,GABPA,"1.26 fold enrichment (6-mer frequency, TF over GST control)"
same,binding signal,ERG,"1.24 fold enrichment (6-mer frequency, TF over GST control)"
same,binding signal,ELF1,"1.21 fold enrichment (6-mer frequency, TF over GST control)"
same,binding signal,EHF,"1.2 fold enrichment (6-mer frequency, TF over GST control)"
same,binding signal,SPI1,"1.18 fold enrichment (6-mer frequency, TF over GST control)"
same,binding signal,SPIB,"1.16 fold enrichment (6-mer frequency, TF over GST control)"
same,binding signal,ELK3,"1.2 fold enrichment (6-mer frequency, TF over GST control)"
same,binding signal,FEV,"1.15 fold enrichment (6-mer frequency, TF over GST control)"
same,binding signal,ETV5,"1.15 fold enrichment (6-mer frequency, TF over GST control)"
same,binding signal,HSF1,"1.46 fold enrichment (6-mer frequency, TF over GST control)"
same,binding signal,SPIC,"1.46 fold enrichment (6-mer frequency, TF over GST control)"
same,binding signal,ELF4,"1.27 fold enrichment (6-mer frequency, TF over GST control)"
same,binding signal,ELK4,"1.3 fold enrichment (6-mer frequency, TF over GST control)"
same,binding signal,ETV2,"1.27 fold enrichment (6-mer frequency, TF over GST control)"
same,binding signal,ELF3,"1.14 fold enrichment (6-mer frequency, TF over GST control)"
same,binding signal,CRX,"1.6 fold enrichment (6-mer frequency, TF over GST control)"
same,binding signal,ETV1,"1.16 fold enrichment (6-mer frequency, TF over GST control)"
